Assay results as given in PubChem BioAssay (NCI).
The panel holds about 79,000 compounds, 15% with a hit somewhere; the sample as a whole holds those more often. Calls of active or inactive are those of the source. No stated cut-off is given here; in the data, active means growth inhibition above about 70%; inactive means the rest.

Key:
[1] = NCI Yeast Anticancer Drug Screen. Data for the mec2-1 strain (AID 157); settings: S. cerevisiae mec2-1 strain, active compounds read high
Outline: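 Mutant yeast (mec2-1) grown with compound; growth inhibition relative to vehicle control reported.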

[2] = NCI Yeast Anticancer Drug Screen. Data for the rad14 strain (AID 159);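 further: 0% = growth of vehicle-treated control cultures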; settings: S. cerevisiae rad14 strain growth inhibition, active compounds read high
Outline: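 Here, inhibition of yeast growth was measured after compound exposure, using a strain with a genetic defect in DNA damage repair and vehicle-treated cultures as the reference.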

[3] = NCI Yeast Anticancer Drug Screen. Data for the sgs1 mgt1 strain (AID 161);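 further: 0% = growth of cultures given vehicle only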; settings: S. cerevisiae sgs1 mgt1 strain, active compounds read high
Outline: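 Percent growth inhibition was derived by comparing compound-exposed mutant yeast with vehicle-exposed cultures. The strain carries alterations in DNA damage repair.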

[4] = NCI Yeast Anticancer Drug Screen. Data for the CLN2oe strain (AID 163);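 further: 0% = growth of vehicle-only control cultures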; settings: S. cerevisiae CLN2oe strain, active compounds read high
Outline: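 Compounds are applied to yeast harbouring a defined cell-cycle control change; reduced growth compared with vehicle-treated controls gives the value.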

[5] = NCI Yeast Anticancer Drug Screen. Data for the cln2 rad14 strain (AID 165);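 further: 0% = growth equal to vehicle treated cultures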; settings: S. cerevisiae cln2 rad14 strain, active compounds read high
Outline: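 Readout is yeast growth inhibition versus vehicle-treated controls, using a strain with cln2 and rad14 alterations exposed to compound.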

[6] = NCI Yeast Anticancer Drug Screen. Data for the bub3 strain (AID 167); settings: S. cerevisiae bub3 mutant strain, active compounds read high
Outline: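 Whole-cell yeast assay. The mutant strain was incubated with compounds, and growth inhibition was determined by comparison with vehicle-treated cells.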

[7] = NCI Yeast Anticancer Drug Screen. Data for the mlh1 strain (AID 171);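 further: 0% = growth of vehicle-treated control cultures of the same strain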; settings: S. cerevisiae mlh1 strain growth inhibition, active compounds read high
Outline: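 Measured: yeast growth. Reference: vehicle-treated controls. Organism: strain with a defined alteration affecting DNA damage repair or cell cycle control, treated with compound.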

[8] = NCI Yeast Anticancer Drug Screen. Data for the sgs1 strain (AID 173);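 further: 0% = growth of vehicle-only control cultures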; settings: S. cerevisiae sgs1 mutant, active compounds read high
Outline: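 Each compound was added to cultures of the altered yeast strain. Growth was recorded, and inhibition was derived by comparison with vehicle controls.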

[9] = NCI Yeast Anticancer Drug Screen. Data for the mlh1 rad18 strain (AID 175); settings: S. cerevisiae mlh1 rad18 strain growth inhibition, active compounds read high
Outline: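 Genetically defined yeast (DNA repair-deficient) exposed to compounds; growth inhibition determined relative to vehicle.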

[10] = NCI Yeast Anticancer Drug Screen. Data for the rad18 strain (AID 177); settings: S. cerevisiae rad18 mutant growth inhibition, active compounds read high
Outline: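 Vehicle-treated cultures served as the baseline for scoring compound-induced growth inhibition in DNA-repair-mutant yeast.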

[11] = NCI Yeast Anticancer Drug Screen. Data for the rad52 strain (AID 147);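 further: 0% = growth of vehicle-treated control cultures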; settings: S. cerevisiae rad52 mutant growth inhibition, active compounds read high
Outline: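 The repair-mutant yeast strain was incubated with compounds, then growth was read and inhibition derived relative to vehicle.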

[12] = NCI Yeast Anticancer Drug Screen. Data for the wt1 strain (AID 149);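 further: 0% = growth of vehicle-treated wt1 cultures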; settings: S. cerevisiae wt1 strain (SPY 50644) growth inhibition, active compounds read high
Outline: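 Measured: growth of wt1 yeast under compound versus vehicle treatment, reported as inhibition.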

[13] = NCI Yeast Anticancer Drug Screen. Data for the rad50EPP+ strain (AID 151);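 further: 0% = growth of vehicle-treated control cultures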; settings: S. cerevisiae rad50 mutant strain, active compounds read high
Outline: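 Vehicle-normalised growth inhibition; rad50EPP+ yeast strain, altered in DNA damage repair, compound-treated.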

[14] = NCI Yeast Anticancer Drug Screen. Data for the mgt1 strain (AID 153); settings: S. cerevisiae mgt1 mutant growth inhibition, active compounds read high
Outline: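 Vehicle-normalized growth inhibition is determined in mgt1 yeast, a strain selected for a defined alteration in DNA repair or cell cycle control.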

[15] = NCI Yeast Anticancer Drug Screen. Data for the rad50 strain (AID 155);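 further: 0% = growth of vehicle-only cultures of the same strain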; settings: S. cerevisiae rad50 strain growth inhibition, active compounds read high
Outline: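 Growth of the mutant yeast was measured after compound exposure and referenced to vehicle-treated cultures.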

[16] = NCI Yeast Anticancer Drug Screen. Data for the wt2 strain (AID 169);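 further: 0% = growth of vehicle-treated yeast cultures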; settings: S. cerevisiae wt2 strain growth inhibition, active compounds read high
Outline: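 Against vehicle-treated controls, the growth of yeast exposed to each compound was compared, and the inhibition was recorded.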

[17] = at 5.0 µM (retest, dose inferred, filed as 0.5)
[18] = at 50.0 µM (retest, dose inferred, filed as 5.0)

Measured: growth inhibition

CCCCCCNCCCNc1c2ccccc2nc2cccc([N+](=O)[O-])c12
active: [1]; at 11.0 µM 94% | [1]; at 33.0 µM 97% | [1]; [18] 99% | [1]; at 50.0 µM 88.1% | [1]; at 100.0 µM 97% | [2]; at 3.7 µM 86% | [2]; at 11.0 µM 98% | [2]; at 33.0 µM 98% | [2]; at 100.0 µM 97% | [3]; [17] 84% | [3]; [18] 97% | [3]; at 50.0 µM 74.3% | [4]; at 100.0 µM 93% | [5]; [17] 80% | [5]; [18] 99% | [5]; at 50.0 µM 85.4% | [6]; [18] 98% | [6]; at 100.0 µM 98% | [7]; at 33.0 µM 89% | [7]; at 100.0 µM 94% | [8]; at 3.7 µM 80% | [8]; at 11.0 µM 90% | [8]; at 33.0 µM 93% | [8]; at 100.0 µM 95% | [9]; [17] 76% | [9]; [18] 98% | [9]; at 50.0 µM 78.5% | [10]; at 1.2 µM 93% | [10]; at 3.7 µM 95% | [10]; at 11.0 µM 96% | [10]; at 33.0 µM 96% | [10]; at 100.0 µM 95%
inactive: [1]; [17] 15% | [2]; at 1.2 µM 23% | [4]; at 1.2 µM -6% | [4]; at 3.7 µM -6% | [4]; at 11.0 µM -5% | [4]; at 33.0 µM 29% | [6]; at 1.2 µM -10% | [6]; at 3.7 µM -16% | [6]; [17] -42% | [6]; at 11.0 µM -12% | [6]; at 33.0 µM 15% | [6]; at 50.0 µM 43.9% | [7]; at 1.2 µM 2% | [7]; at 3.7 µM 9% | [7]; at 11.0 µM 35% | [8]; at 1.2 µM 62%

O=C1c2ccccc2N2OC3(N4CCCC4)CCCCC3C12c1ccccc1 (centres undefined)
inactive: [11]; at 1.2 µM -4% | [11]; at 3.7 µM 1% | [11]; at 11.0 µM 10% | [11]; at 33.0 µM 17% | [12]; at 1.2 µM 6% | [12]; at 3.7 µM -9% | [12]; at 11.0 µM 16% | [12]; at 33.0 µM 36% | [13]; at 1.2 µM -33% | [13]; at 3.7 µM -38% | [13]; at 11.0 µM -28% | [13]; at 33.0 µM 35% | [14]; at 1.2 µM -18% | [14]; at 3.7 µM -7% | [14]; at 11.0 µM -24% | [14]; at 33.0 µM -13% | [15]; at 1.2 µM 5% | [15]; at 3.7 µM -5% | [15]; [17] -35% | [15]; at 11.0 µM 7% | [15]; at 33.0 µM 19% | [15]; [18] -14% | [1]; at 1.2 µM -19% | [1]; at 3.7 µM -7% | [1]; [17] 1% | [1]; at 11.0 µM -25% | [1]; at 33.0 µM -1% | [1]; [18] 23% | [1]; at 50.0 µM 24.9% | [2]; at 1.2 µM -23% | [2]; at 3.7 µM -20% | [2]; at 11.0 µM -27% | [2]; at 33.0 µM -17% | [3]; [17] -9% | [3]; [18] -18% | [4]; at 1.2 µM -9% | [4]; at 3.7 µM -12% | [4]; at 11.0 µM -10% | [4]; at 33.0 µM 4% | [5]; [17] 16% | [5]; [18] 33% | [5]; at 50.0 µM 1.8% | [6]; at 1.2 µM -19% | [6]; at 3.7 µM -13% | [6]; [17] -6% | [6]; at 11.0 µM -2% | [6]; at 33.0 µM 40% | [16]; at 1.2 µM -18% | [16]; at 3.7 µM -17% | [16]; at 11.0 µM -14% | [16]; at 33.0 µM -8% | [8]; at 1.2 µM -1% | [8]; at 3.7 µM 5% | [8]; at 11.0 µM 7% | [8]; at 33.0 µM 61% | [9]; [17] -33% | [9]; [18] 35% | [9]; at 50.0 µM 18.8% | [10]; at 1.2 µM -9% | [10]; at 3.7 µM -7% | [10]; at 11.0 µM -7% | [10]; at 33.0 µM 15%
active: [11]; at 100.0 µM 98% | [12]; at 100.0 µM 98% | [13]; at 100.0 µM 99% | [14]; at 100.0 µM 98% | [15]; at 50.0 µM 84.6% | [15]; at 100.0 µM 97% | [1]; at 100.0 µM 98% | [2]; at 100.0 µM 98% | [3]; at 50.0 µM 74.7% | [4]; at 100.0 µM 98% | [6]; [18] 92% | [6]; at 50.0 µM 79.7% | [6]; at 100.0 µM 98% | [16]; at 100.0 µM 88% | [8]; at 100.0 µM 98% | [10]; at 100.0 µM 98%

COC(=O)C(=O)CC(=O)c1cccc(OC)c1
active: [2]; at 100.0 µM 94% | [8]; at 100.0 µM 82%
inactive: [11]; at 1.2 µM -9% | [11]; at 3.7 µM -10% | [11]; at 11.0 µM -5% | [11]; at 33.0 µM 10% | [11]; at 100.0 µM 17% | [12]; at 1.2 µM 1% | [12]; at 3.7 µM 9% | [12]; at 11.0 µM 24% | [12]; at 33.0 µM 28% | [12]; at 100.0 µM 39% | [13]; at 1.2 µM -10% | [13]; at 3.7 µM -23% | [13]; at 11.0 µM -7% | [13]; at 33.0 µM 32% | [13]; at 100.0 µM 26% | [14]; at 1.2 µM -1% | [14]; at 3.7 µM -4% | [14]; at 11.0 µM 2% | [14]; at 33.0 µM 14% | [14]; at 100.0 µM 40% | [15]; at 1.2 µM -13% | [15]; at 3.7 µM -15% | [15]; [17] -150% | [15]; at 11.0 µM -10% | [15]; at 33.0 µM 32% | [15]; [18] 51% | [15]; at 50.0 µM 19.4% | [15]; at 100.0 µM 44% | [1]; at 1.2 µM 0% | [1]; at 3.7 µM 1% | [1]; [17] -44% | [1]; at 11.0 µM 4% | [1]; at 33.0 µM 10% | [1]; [18] -15% | [1]; at 50.0 µM 18.6% | [1]; at 100.0 µM 16% | [2]; at 1.2 µM -8% | [2]; at 3.7 µM 7% | [2]; at 11.0 µM 33% | [2]; at 33.0 µM 67% | [3]; [17] -58% | [3]; [18] 24% | [3]; at 50.0 µM 0.4% | [5]; [17] -51% | [5]; [18] -45% | [5]; at 50.0 µM -75.5% | [6]; at 1.2 µM -4% | [6]; at 3.7 µM -4% | [6]; [17] -67% | [6]; at 11.0 µM -5% | [6]; at 33.0 µM 2% | [6]; [18] 12% | [6]; at 50.0 µM -7.55% | [6]; at 100.0 µM 22% | [7]; at 1.2 µM -11% | [7]; at 3.7 µM -5% | [7]; at 11.0 µM -3% | [7]; at 33.0 µM 39% | [7]; at 100.0 µM 64% | [8]; at 1.2 µM -16% | [8]; at 3.7 µM -6% | [8]; at 11.0 µM 8% | [8]; at 33.0 µM 49% | [9]; [17] -143% | [9]; [18] -19% | [9]; at 50.0 µM 49.6% | [10]; at 1.2 µM -6% | [10]; at 3.7 µM -2% | [10]; at 11.0 µM -1% | [10]; at 33.0 µM 6% | [10]; at 100.0 µM 19%
